# Tg IFNy HTS = inhibitors of Toxoplasma gondii growth with IFN-gamma; Toxoplasma gondii growth in IFN-gamma-treated host cells; hits give low values; activity change, negative = inhibition, % (no concentration beside the values); 3.8% of 69,000 active; AID 1259416; in the data active = activity change below about -70%, passing the limit was not always enough;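 note: host cells are HeLa cells infected with Toxoplasma gondii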
# * marks the source's active call; other numbers are inactive results; i = inactive; ! = not active in a repeat. The full list was thinned out, with hits kept by preference.
SMILES,Tg IFNy HTS
COc1cc(CCC(=O)N2CCC3(CC2)Nc2cc(F)ccc2-n2cccc23)cc(OC)c1OC,37
CC(C)c1ccc(NC(=O)CN2C(=O)CCc3cc(S(=O)(=O)N4CCCCC4)ccc32)cc1,-113*
CC(C)c1cn(CC[C@H]2CC[C@@H](NS(=O)(=O)c3ccc(F)cc3)[C@@H](CO)O2)nn1,-12
CCC(c1cccnc1)N(C)Cc1c(CO)cnc(C)c1O (configuration not stated),-2
Cc1csc(CN2CCOc3c(O)cc(-c4ccc(C)s4)cc3C2)n1,-6
Cc1ccccc1NC(=O)CC(=O)N(C)Cc1csc(-c2ccccc2)n1,1
Cc1oc(C2CCN(C(=O)Cc3c(F)cccc3Cl)CC2)nc1C(=O)N1CCCC1,-73*
Cc1nc(-c2ccc(F)cc2)sc1CCNC(=O)C(=O)Nc1ccc2c(c1)OCO2,-72*
Cc1cccc(CN2CCC3(CCCN(Cc4cccnc4)C3)C2=O)n1 (configuration not stated),-6
COc1ccc(C(=O)N2CCC3(CC2)NC(=O)c2ccc(F)cc2N3C)c(OC)c1,8
NC(CC(F)C(=O)O)C(=O)O (configuration not stated),9
O=S(=O)(Nc1ccc(F)c(Cl)c1)c1ccccc1Oc1ccc(Cl)cc1Cl,51
CCCc1cnc(C)nc1-c1ccc(O)cc1,11
Cc1oc(-c2ccc(NC(=O)c3ccccc3)cc2)nc1Cn1cccn1,20
CNC(=O)c1cc(=O)n(CC(=O)Nc2ccc3c(c2)OCO3)c2ccccc12,-8
c1cnc2c(-c3nccn3CCCn3ccnc3)cccc2c1,-2
CCn1cnc(-c2nc(C(=O)Nc3cccc(F)c3)c3ccccn23)c1,20
Cc1cccc(C2=NC3(CCN(C(=O)c4ccc(C(C)(C)C)cc4)CC3)NC2=O)c1,-55
CCc1cccc(NC(=O)N2CCn3cnc(COC)c3C2)c1,i
C[C@H]1CC(=O)N[C@@H](c2ccccc2)C/C=C\C[C@H](c2ccc3c(c2)OCO3)NC1=O,-11
CCN1C(=O)N(C2Cc3ccccc3C2)C(=O)C12CCN(C/C=C/c1ccc(OC)cc1)CC2,-11
CC=Cc1ccc2n(c1=O)C[C@H]1[C@H](CO)[C@@H](C(=O)N3CCOCC3)N(Cc3ccccc3)[C@@H]21 (mixture of isomers),3
COc1ccc2c(c1)OCC(Cc1ccc(OC)c(O)c1)C2=O (configuration not stated),-75*
CC(=O)C(C)(C)OC(=O)NCCc1ccc(Cl)cc1,-76*
Cc1ccnc(-n2c(COCC(=O)O)nc3ccccc32)c1,2
SMILES,Tg IFNy HTS
CCCCCCOc1nsnc1C1=CCCN(C)C1,-75*
COC1C2CCC1N(S(=O)(=O)c1cccs1)C2 (configuration not stated),-77*
CCS(=O)(=O)N1Cc2cnn(C)c2C(COCC2CC2)C1 (configuration not stated),2
COc1ccc2cc(Br)ccc2c1CC#N,-107*
Cc1cccc(-c2nc(C)c(CCNS(=O)(=O)c3ccccc3F)s2)c1,i
CCOc1ccc(-c2nc3c(s2)CN(S(=O)(=O)c2ccccc2)CC3)cc1,-49
Cc1nc(-c2ccccn2)nc(N2CCN(CCO)CC2)c1Cl,-14
Cc1cc(NC(=O)c2nc(-c3cccc(F)c3)n3c2CCCCC3)no1,236
COc1ccc(C(=O)N2CCc3c([nH]c4ccccc34)C2c2ccc(Cl)cc2)cc1OC (configuration not stated),12
CCOc1ccc(CCNc2nc(-c3ccc(Cl)cc3)nc3ccccc23)cc1OCC,-49
Cc1oc(-c2ccccc2)nc1CN1C(=O)C(O)(c2cccc(F)c2)c2ccccc21 (configuration not stated),-105*
O=C(CCCN1CCN(c2ccccn2)CC1)c1ccc(F)cc1,9
Nc1cc(N)nc(SCc2ccccc2)n1,172
Cc1ccccc1S(=O)(=O)N1CCCCN2[C@H](C1)[C@H](c1ccc(C#CCN(C)C)cc1)[C@@H]2CO,-33
C[C@@H]1CCCCO[C@H](CN(C)C(=O)c2ccncc2)[C@@H](C)CN([C@H](C)CO)C(=O)c2cc(NS(=O)(=O)c3cccs3)ccc2O1,76
CO[C@H]1CN(C)C(=O)c2ccc(NC(=O)c3cccc(F)c3)cc2OC[C@@H](C)NC[C@@H]1C,47
CN(Cc1csc(-c2ccccc2)n1)Cc1nccn1C,28
O=C(NCc1ccc(CO)cc1)[C@@H]1CN(Cc2ccccc2)C[C@H]1C(=O)c1ccc(F)cc1,-42
C1=C(c2ccccc2)OC(c2ccccc2)=CC1c1cccs1,35
Cc1cccc(NC(=O)N2CCn3nc(C(=O)NCCN(C)C)cc3C2)c1,94
COc1ccccc1NC(=O)N1C[C@@H](O)COC[C@H]2O[C@H](CC(=O)N3CCC(Cc4ccccc4)CC3)CC[C@@H]21,-9
CC(C)c1nc(CN(C)C(=O)CCc2nc(-c3ccccc3F)no2)cs1,42
COc1ccc(CNC(=O)Cn2c(=O)cc(-c3nc(C4CC4)no3)c3ccccc32)cc1,14
CC(=O)c1cccc(NC(=S)Nc2ccc(F)cc2)c1,27
CCC1CN(Cc2ccc(S(=O)(=O)NC)cc2)CCN1C(C)C (configuration not stated),-3
SMILES,Tg IFNy HTS
NC(=O)c1cnc2n1CCN(C(=O)c1nc3c(s1)CCCC3)C2,-4
O=C1NCN(c2ccccc2)C12CCN(CCCC(c1ccc(F)cc1)c1ccc(F)cc1)CC2,-81*
CC(=O)N1CC2CCC1C2Oc1cccnc1 (configuration not stated),47
COc1ccc(-c2nc(Cc3noc(-c4ccccc4)n3)c(C)o2)cc1,-21
Cc1oc(-c2ccccc2)nc1Cn1ccn2nc(-c3ccc4c(c3)OCO4)cc2c1=O,-15
CCc1cccc(NS(=O)(=O)c2cc3c4c(c2)CCN4C(=O)CC3)c1,-81*
CO[C@H]1CN(C)C(=O)c2cc(NC(=O)NC(C)C)ccc2OC[C@@H](C)N(Cc2ccccc2)C[C@H]1C,100
CNC(=O)c1cc(=O)n(CC(=O)Nc2ccc3c(c2)OCCO3)c2ccccc12,-6
CCC(=O)Nc1ccc2c(c1)C(=O)N(C)C[C@H](OC)[C@H](C)CN(Cc1nccs1)[C@@H](C)CO2,101
CCN1C[C@@H]2C3(CCN(S(C)(=O)=O)CC3)CC[C@]2(C(=O)N2CCCC2)C1,3
Cc1ccc(-c2nc3c(s2)CN(S(=O)(=O)c2ccc(Cl)cc2)CC3)cc1,23
CC1(C)NC(=O)N(CCCC(=O)O)C1=O,34
CC1=NN(c2ccccc2)C(=O)C12Cc1ccc(Cl)cc1N1CCCCC12 (configuration not stated),46
Cc1cc2nc(CC(NC(=O)c3ccncc3C)c3ccccc3)cc(=O)n2[nH]1 (configuration not stated),-7
O=C(NCCc1csc(-c2ccc(F)cc2)n1)c1cccc(F)c1,-90*
O=C(c1ccncc1F)N1CCCC2(CCNC2=O)CC1 (configuration not stated),5
COc1cccc(C(=O)Nc2ccc(-c3nc(Cn4cccn4)c(C)o3)cc2)c1,-99*
COc1ccc(Cl)cc1Nc1nc(C)cc(C)c1C#N,-79*
Cc1oc(-c2ccc(C(=O)NCCc3cccs3)cc2)nc1CN1CCc2ccccc21,-89*
CCc1ccc(C(=O)Nc2ccc(-c3nc(Cn4cccn4)c(C)o3)cc2)cc1,-11
O=C(C[C@H]1CC[C@H]2NC[C@H](O)COC[C@@H]2O1)Nc1ccc(-c2ccccc2)cc1,7
CCN(CC)S(=O)(=O)c1ccc2c(c1)N(Cc1nc(-c3ccccc3C)oc1C)C(=O)CS2,-78*
Cc1nc([C@@H]2C[C@@H]3CN(Cc4cccs4)C[C@@H]3O2)n[nH]1,141
COc1cc(NC(=O)Cn2ncc3c(N4CCC(C)CC4)ncnc32)cc(OC)c1OC,13
COc1ccc(CCNC(=O)COc2ccc(Br)c(C)c2)cc1OC,-11
CC(=O)N1CC2CCC(C1)C2C(=O)NCCc1cccs1 (configuration not stated),-37
